Data published in PubChem BioAssay AID504832 (National Center for Advancing Translational Sciences (NCATS), 2011).
Screen size: about 310,000 compounds; about 18,000 (5.8%) were called active. Entries that show only a call come without a potency. Inconclusive results (about 22%) are left out. Calls follow the shape of the dose curve; as a rule, active = well fitted inhibition curve with a large enough effect; inconclusive = small, poorly fitted or top-dose-only effect, or another doubt; inactive = no such curve, though single readings can be large or run the other way. This excerpt belongs to a sample that is enriched for actives.

experiment: Primary qHTS for delayed death inhibitors of the malarial parasite plastid, 48 hour incubation; settings: P. falciparum luciferase growth in erythrocytes; series mostly up to 28.7 µM
How it was run: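 Read-out is firefly luciferase luminescence from an integrated reporter in P. falciparum, so falling signal marks reduced parasite growth. Infected erythrocytes were at 2% hematocrit and 0.1% parasitemia (final) in Albumax-supplemented RPMI 1640.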
Potency is read from the fitted curve at half-maximal effect.

SMILES	Potency
Cc1cccc(NC(=O)C2CCN(C(=O)NC3CCCCC3)CC2)c1	inactive
CCS(=O)(=O)Nc1ccc(C2=NN(C(C)=O)C(c3cccs3)C2)cc1 (centres undefined)	inactive
CSc1ccccc1NC(=O)COC(=O)CCCOc1ccc(C)cc1	inactive
Cc1cc(C)cc(NC(=O)NCc2ccccn2)c1	inactive
CC[C@]1(c2ccccc2OC)C(=O)N(C(=O)OC)N1C(=O)OC	inactive
CC1CC(C)CN(C(=O)COC(=O)c2ccc3ncsc3c2)C1 (centres undefined)	inactive
COc1ccc(S(=O)(=O)N(CC(=O)N/N=C/c2ccc(C(=O)O)cc2)Cc2ccccc2)cc1OC	inactive
CCSc1nsc(NC(=O)Nc2ccccc2OC)n1	inactive
COc1ccc(C(CCNCc2ccccc2F)c2ccc(F)cc2)cc1 (centres undefined)	7.38 µM (active)
Cc1cc(NC(=O)CSc2nc3c(cc2C#N)CCCCC3)no1	inactive
c1ccc(-c2cn3c(n2)CCc2ccc4cccnc4c2-3)cc1	10.4 µM (active)
CCN(CC)CCNC(=O)c1ccc(NC(=O)c2cc(-c3ccncc3)nc3ccccc23)cc1	0.828 µM (active)
Cc1ccc(OCC(=O)NNC(=S)NCc2ccccc2)cc1	inactive
CCC(CC)c1nnc(NC(=O)C2=COCCO2)s1	inactive
COC(=O)c1ccc(N2CCOCC2)c(NC(=O)c2ccc3c(c2)OCCO3)c1	inactive
O=C(NCc1ccc(Cl)c(Cl)c1)c1cccnc1	inactive
CSc1ccc(C(=O)C2CCCN(Cc3ccn[nH]3)C2)cc1 (centres undefined)	inactive
O=S(=O)(c1ccc(F)cc1)N1CCN(Cc2ccccc2C(F)(F)F)CC1	inactive
O=C1Nc2cc(C(=O)N3CCN(c4ccc(F)cc4)CC3)ccc2NC1CSCc1cccc(F)c1 (centres undefined)	inactive
N#C/C=C\Oc1ccc(Cl)cc1N	7.38 µM (active)
NC(=O)C1CCN(C(=O)COc2cccc3cccnc23)CC1	inactive
O=c1c2cc([N+](=O)[O-])ccc2nc2n1CCC2	inactive
CC(=O)CC[C@@H](C)O[C@@H]1OC(C)[C@H](O)CC1O (some centres undefined)	inactive
CCOC(=O)C1CCCN(S(=O)(=O)c2ccc(-n3cnnn3)c(C)c2)C1 (centres undefined)	inactive
Cc1[nH]nc(-c2ccc(OCc3cnn(-c4ccccc4)c3)cc2O)c1Oc1ccc(Cl)cc1	5.22 µM (active)
O=C(OCC1OC(Oc2ccc(O)cc2)C(O)C(O)C1O)c1ccccc1 (centres undefined)	inactive
O=c1cc(CN2CCN(S(=O)(=O)/C=C/c3ccccc3)CC2)c2ccc(O)cc2o1	13.1 µM (active)
Cc1cccc2c1N(CC(=O)OC(C)C)C(=O)C2=O	inactive
CCc1ccc(NC(=O)CS(=O)CC(=O)N2CCN(c3ccccc3F)CC2)cc1 (centres undefined)	inactive
